Compound activity as filed in PubChem BioAssay.
The list is not random: actives were taken first. Their share in the collection is about 4.7%.
D1 antag – antagonists of human D1 dopamine receptor. 360,000 compounds, 3.2% hits. P21728. AID 504652. HEK293 TREx D1 cells, calcium flux, dopamine EC80; hits give low values. activity change, negative = inhibition, % at 10 µM; in the data active = activity change below about -30%; also: % is scaled to controls: 0 for no effect and ±100 for the full control effect
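Cells carrying a force-coupled, tetracycline-inducible human D1 receptor report calcium flux. Each well gets a 10 s baseline, compound with 180 s monitoring, then an EC80 dopamine stimulus with a second 180 s kinetic read.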
D1 potentiator – enhances dopamine response at the human D1 receptor. P21728. HEK293 TREx D1 cells, calcium flux, dopamine EC20 potentiation. potentiation, % at 10 µM. 360,000 compounds, 0.036% hits; in the data active = potentiation above about 30%; also: 0% is about no effect
TRHR ag – activates the human TRH receptor | AID 493084 | activation, % at 2 µM | 360,000 compounds, 0.18% hits | TRHR cells, calcium flux fluo-8, FDSS agonist mode | P34981; also: 0% is about no effect
Target sequence (P34981 whole entry, looked up): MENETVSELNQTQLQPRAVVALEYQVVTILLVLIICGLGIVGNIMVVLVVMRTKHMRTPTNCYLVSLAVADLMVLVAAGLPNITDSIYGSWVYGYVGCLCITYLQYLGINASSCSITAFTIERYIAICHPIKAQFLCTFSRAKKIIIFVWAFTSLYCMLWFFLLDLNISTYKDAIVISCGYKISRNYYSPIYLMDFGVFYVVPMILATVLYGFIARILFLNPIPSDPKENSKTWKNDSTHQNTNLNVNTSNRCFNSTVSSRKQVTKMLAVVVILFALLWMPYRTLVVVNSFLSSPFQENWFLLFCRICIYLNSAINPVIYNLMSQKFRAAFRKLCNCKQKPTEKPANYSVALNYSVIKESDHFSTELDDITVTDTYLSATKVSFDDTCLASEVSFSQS
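In this calcium-flux screen, cells bearing human TRHR are dye-loaded with fluo-8, baselined for 10 cycles, then exposed to library compounds; positive kinetic calcium responses during the agonist phase mark hits, with TRH as control.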
TRHR PAM – TRH receptor (human) allosteric enhancement | TRHR cells, fluo-8 calcium fluorescence, EC20 TRH enhancement | enhancement, % at 2 µM | 360,000 compounds, 0.66% hits | AID 493056; in the data active = enhancement above about 30%; also: 0% is about no effect
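TRHR-expressing cells loaded with fluo-8 calcium dye were read kinetically (ex 480/em 530) during compound addition, then stimulated with an EC20 of TRH (10 nM final). Enhancement of the Gq-mediated intracellular calcium response was scored.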
D1 agonist – human D1 receptor agonism; AID 504660; activation, % at 2 µM; HEK293 T-REx D1 cells, calcium flux, agonist mode; 360,000 compounds, 1% hits; also: 0% is about no effect
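Agonism was scored from calcium flux recorded over 180 s (1 read/s) after pintool compound addition, following a 10-cycle baseline. Cells were inducible force-coupled HEK293 TREx D1, plated overnight at 30 C and loaded with no-wash calcium dye.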
Active calls of the source: *; . = no result given; ! = a repeat was not active. Rule as the data show it, unless noted: active = activation above about 30%; inactive = the rest.

SMILES	D1 antag	D1 potentiator	TRHR ag	TRHR PAM	D1 agonist
CC(=Nc1ccc(C)cc1)c1sc2ccccc2c1O	-22	-8	19	-6	61*
CCn1ncc(S(=O)(=O)Nc2cccnc2)c1C	-41*	-10	1	-10	2
O=C(NNc1ccccn1)c1ccccc1CC[N+](=O)[O-]	-44*	-10	0	-9	2
COc1cc(C(=O)NCC(c2ccc(N(C)C)cc2)N2CCc3ccccc32)cc(OC)c1OC (configuration not stated)	2	1	0	1	0
COc1ccc(OC)c(NC(=O)c2ccc(Cl)cc2)c1	-36*	10	0	-8	-1
O=C(COc1ccc(Cl)cc1)OCC(=O)N1CCCC1	2	1	0	0	3
COc1ccc(NCC(O)Cn2cnc3c2c(=O)n(C)c(=O)n3C)cc1 (configuration not stated)	6	4	0	30	2
O=C(Nc1ccc(Br)cc1F)c1ccc2nc(CCc3ccccc3)oc2c1	6	-2	0	0	3
CCN(CC)C(=O)CS(=O)(=O)CC(=O)Nc1cc(OCCOC)c(Cl)cc1Cl	-55*	1	-1	-1	1
CCCc1cc(=O)oc2cc(C)c3c(-c4ccccc4)coc3c12	5	0	0	49*	2
CCc1ccc(S(=O)(=O)Nc2ccccn2)cc1	-12	-3	0	1	4
Cc1[nH]c2ccc(F)cc2c(=O)c1SC(F)(F)C(F)F	-42*	-1	0	-8	20
CCOc1ccc(NC(=O)CCc2c(C)nc3c(-c4ccccc4)c(C)nn3c2C)cc1	-11	-5	0	48*	2
COc1ccc(/C(C)=N/N=C2/NC(=O)CC(C(=O)O)S2)cc1 (configuration not stated)	-6	-4	0	-3	1
O=C(COC(=O)CSc1nnc(-c2ccc(Cl)cc2)o1)NCc1ccc2c(c1)OCO2	-36*	-17	-2	-3	4
NC(=O)c1c(NC(=O)c2ccncc2)sc2c1CCCC2	3	-2	0	-4	1
Cc1ccc(CCNC(=O)C2CC(=O)N(C3CCCCC3)C2)cc1 (configuration not stated)	-1	9	-1	11	1
Cc1cc(C)c(C)c(OCC(=O)O/N=C(\N)c2ccncc2)c1	-1	-2	0	0	20
COc1ccc(OCCC(=O)OCC(=O)Nc2cccc(S(=O)(=O)N3CCOCC3)c2)cc1	-18	-3	0	0	5
O=C(CCCN1C(=O)/C(=C\c2cccs2)SC1=S)Nc1ccc(O)cc1	-33*	-2	0	3	4
Cc1ccc(C(=O)CSc2nc(-c3ccccc3)ccc2C#N)cc1	-11	-2	11	-3	36*
C#CC(CC)(CC)NC(=S)Nc1ccc(S(N)(=O)=O)cc1	-43*	-1	0	4	2
CCCCN1C(=O)/C(=C/C=C2\N(C)c3ccccc3C2(C)C)SC1=S	-14	0	29	-6	67*
O=C(NNS(=O)(=O)c1ccc(F)cc1)c1sccc1-n1cccc1	10	3	0	7	3
Cc1ccc(N/C=C(\[N+](=O)[O-])S(=O)(=O)c2ccccc2)cc1	-1	-2	0	31*	3
SMILES	D1 antag	D1 potentiator	TRHR ag	TRHR PAM	D1 agonist
CC(C)CN1CCC(Oc2cccc(C(=O)NCCc3ccccc3)c2)CC1	-38*	-3	1	-1	6
CC(=O)N1CCC(N(CCN2CCOCC2)C(=S)Nc2ccc(C)cc2C)CC1	-31*	-5	1	2	3
Cc1ccccc1OCCN1C(=O)c2ccccc2C1=O	-8	0	0	-4	-2
Cn1nnnc1SCCNCc1ccc(OCc2ccc(Cl)cc2)cc1	-9	-1	1	-4	46*
CC(=O)N1c2ccccc2C(C)(c2ccc(C)cc2)CC1(C)C (configuration not stated)	-4	-1	16	-10	56*
COc1ccc(-n2cc(CNCCc3nc(C)cc(C)n3)c(-c3ccccc3Cl)n2)cc1	25	-1	1	14	40*
CCOc1ccc(S(=O)(=O)NCc2cccs2)cc1C(C)C	-12	-1	1	-1	4
Cn1c(=O)c2sccc2n(Cc2cccc(Br)c2)c1=O	-17	-6	-1	0	15
O=C(CSc1ccc2nnc(-c3ccccn3)n2n1)Nc1ccccc1	2	3	0	-4	5
COc1ccccc1C(=O)N1CCC(c2noc(-c3ccc(S(=O)(=O)N4CCCC4)cc3)n2)CC1	-15	-3	0	-3	4
CCC(NC(=O)c1cc(COc2cc(C)c(Cl)c(C)c2)on1)c1ccncc1 (configuration not stated)	65	-4	3	-1	36*
COc1ccc(C(=O)CNc2cccc(F)c2)cc1	-6	7	0	4	0
Cc1ccc(NC(=O)CSc2nccn2Cc2ccc3c(c2)OCO3)c(C)c1	5	-4	-1	2	0
CCCCOc1cccc(C2c3c(-c4cc(C)ccc4O)n[nH]c3C(=O)N2CCOC)c1 (configuration not stated)	18	1	0	29	-1
CCOc1ccc(C(=O)c2cn(CC(=O)Nc3ccc4c(c3)OCCO4)c3ccc(F)cc3c2=O)cc1	-2	-1	0	1	-1
CCN(CC)c1ccc2cc(-c3nc4ccccc4n3C)c(=O)oc2c1	-15	-2	144*	31*	278*
COc1ccc(CNC(=O)CSc2nnc3nc(C)cc(C)n23)cc1OC	-7	-12	0	7	1
CCn1cc(CN2CCC(n3nccc3NC(=O)C3CCCC3)CC2)cn1	-52*	-3	0	0	1
COc1ccc(N2CC(NC(=O)C(c3ccccc3)c3ccccc3)CC2=O)cc1OC (configuration not stated)	.	1	0	16	-4
COc1ccc(S(=O)(=O)Nc2ccc3c(c2)CCCN3S(=O)(=O)c2ccc(C)cc2)cc1F	-5	0	-1	-3	4
Cc1[nH]n(-c2ccccc2)c(=O)c1N=Nc1cccc(C(=O)O)c1	-37*	3	1	1	1
